The list is not random: actives were taken first. Their share in the collection is about 14%.
Pf growth 96h = Primary qHTS for delayed death inhibitors of the malarial parasite plastid, 96 hour incubation; P. falciparum luciferase reporter growth, 96 h; Potency, µM (series often up to 28.7 µM), for the others: top-dose activity change, negative = inhibition, hits mostly inhibitors; 6.9% of 320,000 active; AID 504834, 2011; further: potency means the concentration at half of the fitted maximal effect
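Luminescence readout: decreased luciferase signal marks inhibited growth of reporter-expressing P. falciparum in infected red cells (2% hematocrit, 0.05% parasitemia final), exposed to compound two generations (96 h, 37 C, 5% CO2).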
Pf growth 48h = Primary qHTS for delayed death inhibitors of the malarial parasite plastid, 48 hour incubation. P. falciparum luciferase growth in erythrocytes, 48 h. Potency, µM (doses to about 28.7 µM), inactives show top-dose activity change, negative = inhibition, hits mostly inhibitors. 5.9% of 310,000 active; further: potency means the concentration at half of the fitted maximal effect
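Luciferase-expressing P. falciparum in infected erythrocytes (2% hematocrit, 0.1% parasitemia final) in RPMI 1640/0.5% Albumax were exposed to compound for 48 hours at 37 C, 5% CO2; growth read as luminescence.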
HCMV inh = qHTS Assay for inhibitors of the human cytomegalovirus (HCMV); activity change, negative = inhibition, % at 57.5 µM; HFF cells, HCMV-luciferase reporter, 72 h; hits give low values; 4.5% of 410,000 active; AID 1259415, 2018; in the data active means activity change below about -60%; inconclusive means no clear call, values can overlap the other calls; inactive means above about -39%
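HFF cells seeded 16 h at 37C, treated with compounds, infected with luciferase-reporter HCMV at MOI 1 PFU/cell; luciferase read at 72 h post infection, normalized to buffer-only and Salinomycin controls.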
Giardia FBPA inh-1 = qHTS Assay for Inhibitors of Fructose-1,6-bisphosphate Aldolase from Giardia Lamblia; A8B2U2; purified Giardia FBPA; Potency, µM (titrated, usually from 59.6 µM), without a hit: at the top dose activity, negative = inhibition, hits mostly inhibitors; 0.71% of 290,000 active; AID 2451, 2010; further: potency means the concentration at half of the fitted maximal effect; nearly all actives have a fitted effect of over 55% in size
Target sequence (A8B2U2 whole entry, looked up): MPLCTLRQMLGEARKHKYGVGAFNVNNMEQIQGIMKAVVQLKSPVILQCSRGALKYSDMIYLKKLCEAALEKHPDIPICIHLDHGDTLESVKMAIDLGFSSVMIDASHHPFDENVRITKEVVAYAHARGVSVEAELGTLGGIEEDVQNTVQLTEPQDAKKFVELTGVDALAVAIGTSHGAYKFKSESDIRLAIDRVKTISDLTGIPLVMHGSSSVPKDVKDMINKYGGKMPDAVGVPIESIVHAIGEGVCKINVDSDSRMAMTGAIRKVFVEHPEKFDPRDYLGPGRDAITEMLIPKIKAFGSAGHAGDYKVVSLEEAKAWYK
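40 nM FBPA preincubated 10 min at RT with compound (up to 57.5 uM final), then substrate plus GAPDH/TPI/NAD/arsenate coupling and diaphorase/resazurin added. Fluorescence read after 20 min at RT, 525/598 nm.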
Sm TGR inh = qHTS Assay for the Inhibitors of Schistosoma Mansoni Peroxiredoxins; purified TGR, DTNB reduction, TNB absorbance 405 nm; Potency, µM (top dose mostly 114 µM), without a hit: at the highest dose activity change, negative = inhibition, actives largely listed as inhibitors; 3% of 360,000 active; AID 485364, 2010; further: potency means the concentration at half of the fitted maximal effect; nearly all actives have a fitted effect of over 60% in size
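TGR 20 nM + NADPH 100 uM (dispensed conc.), cpd preinc 15 min RT; start with NADPH (500 uM addition) then DTNB (15 mM addition). Kinetic TNB absorbance, 405 nm filter. Four-parameter Hill fit across titration.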
Giardia growth = qHTS Assay for Inhibitors of Fructose-1,6-bisphosphate Aldolase from Giardia Lamblia: Giardia lamblia growth inhibition; Potency, µM (doses to about 57.5 µM), for the others: at the top dose activity change, negative = inhibition, usual class: inhibitors; AID 2785, 2010; Giardia lamblia trophozoite growth inhibition; 5% of 1,500 active; shares compounds with Giardia FBPA inh-1;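 further: potency means the concentration at half of the fitted maximal effect; trophozoites exposed to compound for 48 h at 37 °C; nearly all actives have a fitted effect of over 70% in size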
Mammalian tox = qHTS Assay for Inhibitors of Fructose-1,6-bisphosphate Aldolase from Giardia Lamblia: Mammalian cellular toxicity; shares compounds with Giardia FBPA inh-1; mammalian cell viability counter-screen, qHTS; Potency, µM (series often up to 57.5 µM), for the others: at the highest dose viability change, negative = toxicity, most hits filed as inhibitors; 4% of 1,500 active;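 further: Chinese hamster ovary cells used as mammalian cytotoxicity surrogate; viability measured as cellular ATP by luminescence; potency means the concentration at half of the fitted maximal effect; compound exposure lasted 48 h before reading; nearly all actives have a fitted effect of over 60% in size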
Giardia FBPA inh-2 = qHTS Assay for Inhibitors of Fructose-1,6-bisphosphate Aldolase from Giardia Lamblia: Primary screen confirmation | shares compounds with Giardia FBPA inh-1 | purified Giardia aldolase enzyme activity, qHTS | Potency, µM (titrated, usually from 57.5 µM), for the others: at the highest dose activity change, negative = inhibition, usual class: inhibitors | 5% of 1,500 active | AID 2787, 2010; further: potency means the concentration at half of the fitted maximal effect; nearly all actives have a fitted effect of over 45% in size
Rabbit FBPA inh = qHTS Assay for Inhibitors of Fructose-1,6-bisphosphate Aldolase from Giardia Lamblia: Rabbit FBPA Selectivity | 4% of 1,500 active | shares compounds with Giardia FBPA inh-1 | AID 2794, 2010 | Rabbit muscle FBPA enzyme inhibition, selectivity counter-screen | Potency, µM (titrated, usually from 57.5 µM), without a hit: at the highest dose activity, negative = inhibition, most hits filed as inhibitors; further: potency means the concentration at half of the fitted maximal effect; nearly all actives have a fitted effect of over 60% in size
Target sequence (P00883 whole entry, looked up): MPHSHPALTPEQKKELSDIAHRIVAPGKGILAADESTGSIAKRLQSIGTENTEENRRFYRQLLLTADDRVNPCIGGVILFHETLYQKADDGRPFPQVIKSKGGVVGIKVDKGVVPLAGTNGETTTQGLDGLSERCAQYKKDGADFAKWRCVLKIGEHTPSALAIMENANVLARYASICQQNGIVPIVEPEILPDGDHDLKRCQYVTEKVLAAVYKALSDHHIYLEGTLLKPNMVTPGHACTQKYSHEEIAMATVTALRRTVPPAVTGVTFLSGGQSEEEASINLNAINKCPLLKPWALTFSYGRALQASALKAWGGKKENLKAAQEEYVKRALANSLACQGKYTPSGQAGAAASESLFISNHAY
GAPDH counter = qHTS Assay for Inhibitors of Fructose-1,6-bisphosphate Aldolase from Giardia Lamblia: Coupling assay counterscreen confirmation; shares compounds with Giardia FBPA inh-1; GAPDH coupling enzyme counterscreen, biochemical, qHTS; Potency, µM (highest dose often 57.5 µM), without a hit: at the highest dose activity change, negative = inhibition, hits mostly inhibitors; 6% of 1,500 active; AID 2795, 2010; further: potency means the concentration at half of the fitted maximal effect; nearly all actives have a fitted effect of over 55% in size
Active calls of the source: *; ? = inconclusive; . = no result given; [ ] = remark or other dose. Unless noted, the call rests on the fitted dose curve; in most records, active means well fitted curve in the direction sought with a large enough effect; inconclusive means small, poorly fitted or top-dose-only effect, or another doubt; inactive means no such curve, though single readings can be large; an effect the other way counts as inactive or inconclusive. On the % scale 0 is the no-effect control and ±100 the full control effect.

SMILES	Pf growth 96h	Pf growth 48h	HCMV inh	Giardia FBPA inh-1	Sm TGR inh	Giardia growth	Mammalian tox	Giardia FBPA inh-2	Rabbit FBPA inh	GAPDH counter
CCC(C)[C@H](NC(=O)[C@@H]1Cc2ccccc2CN1)C(=O)NCc1ccc(OC)cc1 (some centres undefined)	-13.8%	-4.7%	19.5	14.1µM*	7.7%	-29.8%	14.2%	8.1%	2.2%	10.7%
NS(=O)(=O)c1ccc(NC(=S)NC(=O)c2cccs2)cc1	12.1%	-1.4%	21.6	17.7µM*	16.7%	?	6.7%	7.1%	5.0%	4.3%
CCC(Cc1c(I)cc(I)c(O)c1I)C(=O)O (centres undefined)	4.3%	-15.9%	.	.	.	.	.	.	.	.
Cc1ccc(C)c(C(=O)CSc2nnc(C)s2)c1	-18.6%[5.75 µM]	17.2%	-16.4	-4.6%	.	.	.	.	.	.
COc1cc(/C=C/C(=O)c2c(O)cc(C)oc2=O)cc(OC)c1O	-14.2%	.	-67.5*	15.8µM*	100µM*	-3.2%[10.4 µM]	-11.7%	?	?	?
CCC(C)NCCOc1ccc(C(C)(C)c2ccccc2)cc1 (centres undefined)	-25.3%	?	?	17.7µM*	0.7%	?	-9.1%	8.9%	9.8%	-0.4%
Cn1nnc(NC(=S)NC(=O)Cc2ccccc2)n1	2.08µM*	-17.8%	16.3	1.58µM*	.	-13.1%[38.3 µM]	-5.4%	-7.0%	-4.7%	-1.5%
CCC(=O)NNC(=S)NC(=O)c1ccc(C)cc1	38.8%	0.0%	5.3	17.7µM*	0.0%	?	-4.6%	22.8%	-1.5%	13.1%
Cc1ccc(NC(=O)CN(C)C(=O)COc2cccc3cccnc23)cc1	20.5%	-4.6%	1.3	11.2µM*	-23.2%	-36.8%	5.7%	12.6µM*	?	?
COc1cccc(NC(=S)NC(=O)c2cccnc2)c1	121.5%	-4.1%	7.1	3.55µM*	11.2µM*	-57.7%[38.3 µM]	-9.7%	-0.4%	-3.5%	2.2%
Cc1ccc(N2C(=O)NC(=O)/C(=C/c3ccc(-c4ccc(C(=O)O)c(Cl)c4)o3)C2=O)cc1	?	15.5%	?	-24.7%	?	.	.	.	.	.
N#Cc1ccccc1NC(=S)NC(=O)c1cccnc1	?	3.1%	9.9	14.1µM*	?	27.6%	4.0%	6.3%	-1.6%	15.5%
O=C(Nc1ccc(N2CCN(C(=O)c3ccccc3)CC2)cc1)c1ccc(Br)o1	37.3%	?	-25.1	-11.7%	-10.0%	.	.	.	.	.
CN(C(=O)c1ccc(NC(=O)Cc2cccc(NC(=O)C3CCCN(C(=O)C4CCC4)C3)c2)cc1)C1CC1 (centres undefined)	.	.	43.9	.	.	.	.	.	.	.
COc1cc2[nH]c(=O)n(Cc3ccc(C(=O)NCc4ccccc4)cc3)c(=O)c2cc1OC	.	.	-0.5	.	1.1%	.	.	.	.	.
CCc1ccc(OC(C)c2nc(-c3ccc(-n4cccc4)cc3)no2)cc1 (centres undefined)	.	.	-24.8	.	-4.8%	.	.	.	.	.
C/C(=N/O)c1ccccn1	0.0%	?	19.7	3.15µM*	56.1%	0.2%[38.3 µM]	-19.0%	-20.5%	13.2%	?
NS(=O)(=O)c1ccc(NC(=S)NC(=O)c2ccc(Br)o2)cc1	35.3%	22.6%	-28.3	17.7µM*	-6.4%	7.0%[10.4 µM]	-0.1%	-3.3%	6.3%	6.2%
CCOc1ncccc1C(=O)OCC(=O)Nc1ccc(C(N)=O)cc1	11.0%	16.0%	-27.7	5.9%	-20.0%	.	.	.	.	.
COC(=O)C(Cc1ccc(O)cc1)NC(=O)Cn1cc(C)c(=O)[nH]c1=O (centres undefined)	.	.	-13.1	.	.	.	.	.	.	.
COc1cc(C(=O)N2CCN(S(=O)(=O)c3ccc(C)cc3)CC2)ccc1OCC(=O)N1CCOCC1	.	.	-17.1	.	.	.	.	.	.	.
CCOC(=O)c1cccc(NC(=S)NC(=O)c2cccnc2)c1	?	?	12.7	10µM*	22.4µM*	-11.7%[38.3 µM]	2.9%	-10.3%	-10.4%	-1.7%
COc1cccc(C(=O)NC(=S)Nc2nnn(C)n2)c1	20.1%	5.6%	-23.0	1.58µM*	?	-18.2%[38.3 µM]	-1.0%	-1.6%	5.2%	6.7%
C=CCNc1nc2cc(-c3ccccc3C)sc2c(=O)n1C	.	.	20.5	.	.	.	.	.	.	.
O=C(CSc1nnc(-c2ccco2)o1)c1ccc(F)c(F)c1	11.0%	6.4%	-3.0	0.8%	-20.3%	.	.	.	.	.
CCc1cccc(C)c1NC(=O)COC(=O)C1CCN(S(=O)(=O)c2ccccc2)CC1	0.0%	-14.4%	3.1	.	3.6%	.	.	.	.	.
CCN(C1CCCCC1)S(=O)(=O)CCNC(=O)c1ccc2c(c1)OCO2	-0.1%	2.2%	-17.0	.	-33.9%	.	.	.	.	.
COc1ccc(/C=C/C(=O)NC(=S)NNC(=O)c2ccco2)cc1OC	19.6%	?	-19.5	20.1%	-2.7%	.	.	.	.	.
CN1CCN(c2ccc(CNC(=O)c3ccco3)cc2)CC1	45.2%	42.4%	-5.4	-0.7%	-5.0%	.	.	.	.	.

Screening results: PubChem BioAssay, National Center for Advancing Translational Sciences (NCATS)
